Test results: ChEMBL document CHEMBL1961873, “Compounds: GSK PKIS; Assays: Nanosyn kinase panel” (2012)
Several values for one entry are separate records, joined by “and”; a condition that tells them apart may be missing. Equal entries are not always repeated.

Tests used:
[1] = biological target: Tyrosine-protein kinase Fyn (Homo sapiens) (UniProt P06241); details: at 1 µM
[2] = biological target: Tyrosine-protein kinase HCK (Homo sapiens) (UniProt P08631); details: at 0.1 µM
[3] = biological target: Tyrosine-protein kinase HCK (Homo sapiens) (UniProt P08631); details: at 1 µM
[4] = biological target: Insulin-like growth factor 1 receptor (Homo sapiens) (UniProt P08069); details: at 0.1 µM
Sequence of Insulin-like growth factor 1 receptor (Homo sapiens) (P08069 31-736 limits assumed): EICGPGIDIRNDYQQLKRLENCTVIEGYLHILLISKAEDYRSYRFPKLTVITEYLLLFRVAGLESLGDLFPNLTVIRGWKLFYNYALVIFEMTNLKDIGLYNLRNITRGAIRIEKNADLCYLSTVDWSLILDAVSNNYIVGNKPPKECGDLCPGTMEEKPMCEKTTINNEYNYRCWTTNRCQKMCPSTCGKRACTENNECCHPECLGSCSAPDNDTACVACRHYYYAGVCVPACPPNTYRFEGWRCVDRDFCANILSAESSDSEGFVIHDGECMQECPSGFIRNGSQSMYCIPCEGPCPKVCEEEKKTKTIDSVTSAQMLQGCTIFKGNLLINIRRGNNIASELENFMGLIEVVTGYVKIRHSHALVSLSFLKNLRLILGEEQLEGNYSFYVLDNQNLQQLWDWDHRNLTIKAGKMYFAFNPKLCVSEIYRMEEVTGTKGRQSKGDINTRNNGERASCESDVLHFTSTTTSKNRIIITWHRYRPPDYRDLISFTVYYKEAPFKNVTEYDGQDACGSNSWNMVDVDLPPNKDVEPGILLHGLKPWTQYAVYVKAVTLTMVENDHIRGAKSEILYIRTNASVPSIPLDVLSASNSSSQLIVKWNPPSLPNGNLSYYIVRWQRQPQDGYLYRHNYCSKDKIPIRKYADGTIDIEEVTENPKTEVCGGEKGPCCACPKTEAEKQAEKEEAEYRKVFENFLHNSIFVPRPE
Sequence of Insulin-like growth factor 1 receptor (Homo sapiens) (P08069 741-1367 limits assumed): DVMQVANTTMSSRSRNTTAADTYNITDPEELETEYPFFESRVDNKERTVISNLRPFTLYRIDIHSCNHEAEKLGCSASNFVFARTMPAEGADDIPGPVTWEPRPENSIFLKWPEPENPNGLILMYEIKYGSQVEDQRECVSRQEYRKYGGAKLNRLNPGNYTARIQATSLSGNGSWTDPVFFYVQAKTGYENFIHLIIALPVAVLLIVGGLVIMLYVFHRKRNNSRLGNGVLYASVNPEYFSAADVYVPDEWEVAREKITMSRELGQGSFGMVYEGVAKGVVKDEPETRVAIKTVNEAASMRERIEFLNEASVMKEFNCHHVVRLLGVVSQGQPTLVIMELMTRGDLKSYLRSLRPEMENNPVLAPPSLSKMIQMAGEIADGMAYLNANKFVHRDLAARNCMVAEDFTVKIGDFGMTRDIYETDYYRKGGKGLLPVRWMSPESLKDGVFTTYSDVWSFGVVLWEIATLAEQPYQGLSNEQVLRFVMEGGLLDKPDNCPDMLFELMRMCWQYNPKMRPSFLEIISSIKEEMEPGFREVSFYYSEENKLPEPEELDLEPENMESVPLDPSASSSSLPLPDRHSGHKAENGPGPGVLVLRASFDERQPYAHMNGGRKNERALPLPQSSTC

[5] = biological target: Insulin-like growth factor 1 receptor (Homo sapiens) (UniProt P08069); details: at 1 µM
[6] = biological target: Insulin receptor (Homo sapiens) (UniProt P06213); details: at 0.1 µM
Sequence of Insulin receptor (Homo sapiens) (P06213 28-758 limits assumed): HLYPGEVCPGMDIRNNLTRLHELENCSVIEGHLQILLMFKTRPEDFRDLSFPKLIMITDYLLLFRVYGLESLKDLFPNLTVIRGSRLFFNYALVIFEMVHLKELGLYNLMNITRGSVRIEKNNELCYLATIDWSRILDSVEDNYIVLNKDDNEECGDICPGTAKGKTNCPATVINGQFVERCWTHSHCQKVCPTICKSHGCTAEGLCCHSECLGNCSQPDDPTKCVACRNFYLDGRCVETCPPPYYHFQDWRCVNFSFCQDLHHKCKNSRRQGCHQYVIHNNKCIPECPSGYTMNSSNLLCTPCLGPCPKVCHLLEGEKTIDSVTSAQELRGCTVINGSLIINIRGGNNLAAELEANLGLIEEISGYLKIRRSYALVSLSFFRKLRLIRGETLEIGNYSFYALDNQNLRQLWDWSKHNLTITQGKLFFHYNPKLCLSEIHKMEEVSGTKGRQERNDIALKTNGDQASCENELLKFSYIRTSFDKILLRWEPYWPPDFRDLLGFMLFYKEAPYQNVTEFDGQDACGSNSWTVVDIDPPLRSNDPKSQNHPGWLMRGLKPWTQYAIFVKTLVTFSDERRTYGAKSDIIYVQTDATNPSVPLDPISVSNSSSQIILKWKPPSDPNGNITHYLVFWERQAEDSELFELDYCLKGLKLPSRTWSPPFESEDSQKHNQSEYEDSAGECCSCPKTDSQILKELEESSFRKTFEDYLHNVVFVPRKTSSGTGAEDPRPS
Sequence of Insulin receptor (Homo sapiens) (P06213 763-1382 limits assumed): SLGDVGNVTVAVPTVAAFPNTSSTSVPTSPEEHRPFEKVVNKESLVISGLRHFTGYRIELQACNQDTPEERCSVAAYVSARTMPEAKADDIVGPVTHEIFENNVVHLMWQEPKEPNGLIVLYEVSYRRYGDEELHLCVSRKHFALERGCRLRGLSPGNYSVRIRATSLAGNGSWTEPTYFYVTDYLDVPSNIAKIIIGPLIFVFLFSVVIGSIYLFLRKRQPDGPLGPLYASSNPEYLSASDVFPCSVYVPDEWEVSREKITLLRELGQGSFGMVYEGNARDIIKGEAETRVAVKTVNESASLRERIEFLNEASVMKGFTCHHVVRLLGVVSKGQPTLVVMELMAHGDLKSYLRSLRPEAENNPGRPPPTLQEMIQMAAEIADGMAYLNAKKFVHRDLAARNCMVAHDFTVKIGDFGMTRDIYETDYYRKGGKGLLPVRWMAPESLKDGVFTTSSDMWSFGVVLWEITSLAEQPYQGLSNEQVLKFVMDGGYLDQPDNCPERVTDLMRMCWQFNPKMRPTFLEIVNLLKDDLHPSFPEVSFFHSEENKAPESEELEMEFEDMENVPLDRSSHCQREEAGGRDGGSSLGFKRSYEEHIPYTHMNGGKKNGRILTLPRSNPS

[7] = biological target: Insulin receptor (Homo sapiens) (UniProt P06213); details: at 1 µM
[8] = biological target: Insulin receptor-related protein (Homo sapiens) (UniProt P14616); details: at 0.1 µM
Sequence of Insulin receptor-related protein (Homo sapiens) (P14616 27-742 limits assumed): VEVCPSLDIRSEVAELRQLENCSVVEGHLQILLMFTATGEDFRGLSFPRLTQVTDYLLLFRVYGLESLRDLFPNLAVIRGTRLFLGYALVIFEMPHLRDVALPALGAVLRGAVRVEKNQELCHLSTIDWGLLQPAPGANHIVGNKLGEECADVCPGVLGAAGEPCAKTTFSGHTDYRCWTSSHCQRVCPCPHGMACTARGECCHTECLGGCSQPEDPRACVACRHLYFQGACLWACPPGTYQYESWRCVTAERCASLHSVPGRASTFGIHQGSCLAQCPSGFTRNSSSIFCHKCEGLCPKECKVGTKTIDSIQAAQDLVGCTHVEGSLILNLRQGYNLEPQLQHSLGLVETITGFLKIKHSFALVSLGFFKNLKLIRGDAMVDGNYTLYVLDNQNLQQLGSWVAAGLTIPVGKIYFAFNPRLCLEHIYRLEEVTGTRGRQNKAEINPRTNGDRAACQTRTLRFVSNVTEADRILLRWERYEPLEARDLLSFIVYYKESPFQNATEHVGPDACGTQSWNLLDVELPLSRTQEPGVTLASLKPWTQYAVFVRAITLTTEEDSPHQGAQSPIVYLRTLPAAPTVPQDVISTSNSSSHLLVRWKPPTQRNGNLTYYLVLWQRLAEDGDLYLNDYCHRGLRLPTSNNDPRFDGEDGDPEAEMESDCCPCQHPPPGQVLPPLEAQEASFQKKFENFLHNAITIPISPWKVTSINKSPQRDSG
Sequence of Insulin receptor-related protein (Homo sapiens) (P14616 747-1297 limits assumed): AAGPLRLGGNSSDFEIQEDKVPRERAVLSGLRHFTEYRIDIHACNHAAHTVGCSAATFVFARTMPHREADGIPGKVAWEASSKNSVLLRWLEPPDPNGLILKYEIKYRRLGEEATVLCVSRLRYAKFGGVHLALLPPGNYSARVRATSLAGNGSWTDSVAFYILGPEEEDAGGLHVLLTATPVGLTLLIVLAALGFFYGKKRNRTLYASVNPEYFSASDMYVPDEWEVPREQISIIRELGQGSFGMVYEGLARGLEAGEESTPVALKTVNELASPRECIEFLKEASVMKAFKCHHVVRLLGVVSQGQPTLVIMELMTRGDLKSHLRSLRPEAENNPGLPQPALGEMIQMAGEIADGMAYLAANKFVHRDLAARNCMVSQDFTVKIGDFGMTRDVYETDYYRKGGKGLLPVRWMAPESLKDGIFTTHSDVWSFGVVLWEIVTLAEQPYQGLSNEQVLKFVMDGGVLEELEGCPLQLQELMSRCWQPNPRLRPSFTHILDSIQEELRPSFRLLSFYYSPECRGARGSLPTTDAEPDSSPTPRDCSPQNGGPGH

[9] = biological target: Insulin receptor-related protein (Homo sapiens) (UniProt P14616); details: at 1 µM
[10] = biological target: T1, Tyrosine-protein kinase ITK/TSK (Homo sapiens) (UniProt Q08881); details: at 0.1 µM;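 note: mean percent inhibition of ITK from the GSK PKIS screen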
T1 sequence (whole entry): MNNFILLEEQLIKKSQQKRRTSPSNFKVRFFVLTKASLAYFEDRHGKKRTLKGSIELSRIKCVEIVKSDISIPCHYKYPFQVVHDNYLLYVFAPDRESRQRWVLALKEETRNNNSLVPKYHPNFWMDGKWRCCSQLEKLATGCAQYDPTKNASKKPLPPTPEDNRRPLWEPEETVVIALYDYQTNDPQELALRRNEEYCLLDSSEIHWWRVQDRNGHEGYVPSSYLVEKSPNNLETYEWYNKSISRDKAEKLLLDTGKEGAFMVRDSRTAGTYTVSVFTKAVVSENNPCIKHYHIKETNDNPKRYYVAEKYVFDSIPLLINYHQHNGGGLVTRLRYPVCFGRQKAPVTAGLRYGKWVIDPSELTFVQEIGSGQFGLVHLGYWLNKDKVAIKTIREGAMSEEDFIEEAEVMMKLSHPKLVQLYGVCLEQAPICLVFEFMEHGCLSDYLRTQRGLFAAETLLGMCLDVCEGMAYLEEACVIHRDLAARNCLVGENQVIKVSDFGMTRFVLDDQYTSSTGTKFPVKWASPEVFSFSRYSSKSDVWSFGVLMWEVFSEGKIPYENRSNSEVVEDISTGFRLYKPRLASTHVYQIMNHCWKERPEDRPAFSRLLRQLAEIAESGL

Sequence of Tyrosine-protein kinase Fyn (Homo sapiens) (P06241 2-537 limits assumed): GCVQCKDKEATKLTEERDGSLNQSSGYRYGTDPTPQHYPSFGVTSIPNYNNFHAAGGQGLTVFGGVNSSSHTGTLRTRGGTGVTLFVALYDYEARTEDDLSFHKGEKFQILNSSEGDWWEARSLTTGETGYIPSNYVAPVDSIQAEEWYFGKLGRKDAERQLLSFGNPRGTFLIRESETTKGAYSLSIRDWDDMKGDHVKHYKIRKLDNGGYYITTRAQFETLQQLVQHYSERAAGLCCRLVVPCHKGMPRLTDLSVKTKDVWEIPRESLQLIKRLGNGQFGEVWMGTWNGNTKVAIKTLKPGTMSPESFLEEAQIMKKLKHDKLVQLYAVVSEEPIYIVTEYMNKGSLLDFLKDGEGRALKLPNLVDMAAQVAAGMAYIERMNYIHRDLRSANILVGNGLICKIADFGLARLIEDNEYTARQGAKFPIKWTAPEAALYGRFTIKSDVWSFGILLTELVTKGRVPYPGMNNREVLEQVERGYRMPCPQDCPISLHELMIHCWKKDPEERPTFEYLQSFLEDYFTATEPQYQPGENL
Sequence of Tyrosine-protein kinase HCK (Homo sapiens) (P08631 2-526 limits assumed): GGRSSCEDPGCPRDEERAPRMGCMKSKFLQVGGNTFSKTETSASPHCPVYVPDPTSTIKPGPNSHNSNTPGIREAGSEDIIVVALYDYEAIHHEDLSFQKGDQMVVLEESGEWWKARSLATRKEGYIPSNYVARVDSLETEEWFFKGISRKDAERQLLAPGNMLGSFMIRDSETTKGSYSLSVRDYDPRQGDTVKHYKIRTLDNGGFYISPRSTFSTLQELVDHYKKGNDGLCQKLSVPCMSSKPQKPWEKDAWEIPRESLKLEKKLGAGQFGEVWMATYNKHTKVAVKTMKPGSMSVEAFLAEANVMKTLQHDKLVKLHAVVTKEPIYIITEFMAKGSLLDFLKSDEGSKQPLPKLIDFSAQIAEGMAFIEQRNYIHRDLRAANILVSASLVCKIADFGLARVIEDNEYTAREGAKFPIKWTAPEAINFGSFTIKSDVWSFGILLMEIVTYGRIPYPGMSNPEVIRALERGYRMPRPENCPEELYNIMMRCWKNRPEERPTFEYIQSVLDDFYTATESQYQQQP

| SMILES | inhibition [1] | inhibition [2] | inhibition [3] | inhibition [4] | inhibition [5] | inhibition [6] | inhibition [7] | inhibition [8] | inhibition [9] | inhibition [10] |
| --- | --- | --- | --- | --- | --- | --- | --- | --- | --- | --- |
| COc1ccc2ncn(-c3cc(O[C@H](C)c4ccccc4C(F)(F)F)c(C(N)=O)s3)c2c1 | 5% | 0.81% | 2.14% | -0.28% | -0.09% | 0.11% | 1.34% | -2.16% | -0.27% | 0.33% |
| COc1cc(N2CCN(C(C)C)CC2)ccc1Nc1nc(Nc2cccc3ncccc23)c2cc[nH]c2n1 | 2.23% | 0.79% | 1.71% | 12% | 60.5% | 22.6% | 82.1% | -1.05% | 14.8% | -0.09% |
| FC(F)(F)CNc1nccc(-c2cnn3ncccc23)n1 | 0.37% | 2.76% | 2.72% | 1.46% | 1.63% | 0.86% | 1.21% | -0.18% | 1.1% | -0.07% |
| Nc1nonc1-c1nc2cnccc2n1C1CC1 | 1.39% and -1.43% | 5.06% and 2.65% | 10.4% and 4.62% | 2.14% and -5.78% | 3.37% and -3.55% | -0.15% and 4.69% | 2.19% and 6.69% | 2.59% and 0.39% | 3.14% and 0.7% | 1.56% and -2.28% |
| CCS(=O)(=O)c1ccc(OC)c(Nc2ncc(-c3cccc(C(C)=O)c3)o2)c1 | 71.4% | 11% | 71.2% | 1.64% | 3.11% | 2.36% | 2.68% | 2.22% | 3.18% | 0.98% |
| COC(=O)Nc1nc2ccc(Oc3ccc(NC(=O)Nc4cc(C(F)(F)F)ccc4F)cc3)cc2s1 | 21.1% | 8.79% | 28.3% | -0.75% | 1.6% | 1.59% | 3.09% | -2.9% | -1.09% | 1.03% |
| COc1ccc(-c2nn3ncccc3c2-c2ccnc(Nc3ccc(F)c(F)c3)n2)cc1 | 12.1% | 3.38% | 16.5% | 2.75% | 3.2% | 4.32% | 2.06% | 3.12% | 3.47% | 0.92% |
| CN1CCC(n2cnc(-c3ccc(F)cc3)c2-c2ccnc(NCCO)n2)CC1 | 1.8% | 3.07% | 9.14% | 3.65% | 4.78% | 2.63% | 3.28% | 3.34% | 2.39% | 1.66% |
